# Compounds without any hit were thinned out: in the full panel of roughly 83,000, 20% have a hit.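 Single-dose data. Exposure time 48 hours. Values below 10 considered active.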 Activity calls are given as the source filed them.
# Tested on: SR leukemia
# Assay: NCI-60 one-dose screen, 48 h (100 = growth as untreated, 0 = no growth, -100 = all killed)
# Details: 10 µM unless noted
# Procedure: Growth inhibition of the SR human tumor cell line is measured as a screen for anti-cancer activity. Cells are grown in 96 well plates and exposed to the test compound for 48 hours. Compounds are tested at a single concentration, which is 10^-5 M for most compounds. The reported endpoint is percent growth (GI% or GIPRCNT), where numbers from 0 - 100% represent growth inhibition, and numbers from -100% - 0 represent cell death. For example, a value of 40 represents 60% growth inhibition. A value of 0 means no net growth occurred over the course of the experiment. A value of -40 indicates 40% of cells at the beginning of the experiment died by the end of the experiment. A value of -100 means all cells are dead at the end of the experiment.
# NCI-60 Human Tumor Cell Lines Screen was performed using the standard one-dose NCI protocol, which is described in more detail at https://dtp.cancer.gov/discovery_development/nci-60/default.htm.
# Compounds with GIPRCNT values below 10 were considered active. Activity score was based on GIPRCNT using the following formula: […]
# Score is 0 for GIPRCNT values of 100 or above, 50 for GIPRCNT values of 0, and 100 for GIPRCNT values of -100.
row,Compound,growth
1,COc1cc(CCn2nnc3c(Nc4ccc(N5CCOCC5)cc4)ncnc32)cc(OC)c1,64.2% (inactive)
2,O=S(=O)(O)CCl,84.9% (inactive)
3,COc1cccc(NC(=O)c2sc3nc4c(cc3c2N)CCCC4)c1,14.3% (inactive)
4,NC(=O)c1c(NC(=O)c2ccc3c(c2)OCO3)sc2c1CCC(=O)C2,-19.6% (active)
5,COc1ccc(C(=O)c2cc(OC)c(OC)c(OC)c2)cc1/C=C/C(=O)c1ccc(O)cc1,10.6% (inactive)
6,COc1ccc(C2SCC(=O)N2NC(=O)c2ccc(NC(=O)c3ccccn3)cc2)cc1OC (stereo not given),90.9% (inactive)
7,C/C1=C\CCC2(C)OC2CC2CCC(C)(O)C(CC1)C2(C)C (stereo not given),92.4% (inactive)
8,O=S(=O)(NCCCNc1cc(-c2cn(-c3ccccc3)nc2-c2cccc(O)c2)ccn1)c1cccc(F)c1,35% (inactive)
9,c1cncc(CNc2ccccc2-c2nnc(Nc3ccc4c(c3)OCCO4)o2)c1,14.1% (inactive)
10,O=C(CCCn1c(=O)c2sc3ccccc3c2n2nnc(-c3ccccc3)c12)NCCc1cnc[nH]1,84.2% (inactive)
11,CCCCNc1nnc(-c2cc(-c3cc4ccccc4o3)nn2-c2ccccc2)o1,76.5% (inactive)
12,C=C1C(=O)O[C@H]2[C@H]1CC/C(COC(=O)NCCc1cccc(OC)c1)=C\CC[C@@]1(C)O[C@@H]21,0.839% (active)
13,CCn1cc(C(=O)O)c(=O)c2cc(F)c(N3CCN(S(=O)(=O)c4ccc(OC)c(OC)c4)CC3)cc21,88.3% (inactive)
14,Cc1sc2nc(CSc3nnc(-c4ccco4)o3)[nH]c(=O)c2c1C,56.6% (inactive)
15,O=C(O)c1ccc(-n2cc(CNc3ccc(C(F)(F)F)cc3)c(-c3ccccc3)n2)cc1,84.1% (inactive)
16,COc1cc2c3c(c(=O)oc2cc1OS(=O)(=O)c1ccc(C(F)(F)F)cc1)CCCCC3,58.6% (inactive)
17,C=CC(=O)N[C@H](/C=C/C(=O)OCC)Cc1ccc(-c2cc(Cl)cc(Cl)c2)cc1,68.7% (inactive)
18,COc1cccc(-n2cc(-c3nc(Cl)c4ccccc4n3)nn2)c1,97.9% (inactive)
19,CCOC(=O)C1=C(C)NC(=O)NC1c1ccc(OCC(=O)N/N=C/c2ccc(Cl)cc2)cc1 (stereo not given),68.7% (inactive)
20,Cc1ccc(C(=O)c2sc3nc4c(cc3c2N)CCCC4)c(C)c1,9.04% (active)

row,Compound,growth
1,COc1ccc(C(=O)/C=C/c2cc(C(=O)c3cc(OC)c(OC)c(OC)c3)ccc2OC)cc1,6.69% (active)
2,COc1ccc(/C=C(\C#N)c2ccc([N+](=O)[O-])cc2)c2ccccc12,31% (inactive)
3,O=S(=O)(NCCCNc1cc(-c2cn(-c3ccccc3)nc2-c2cccc(O)c2)ccn1)c1ccc(C(F)(F)F)cc1,8.04% (active)
4,c1ccc2c(c1)Oc1ccccc1C2C1c2ccccc2Oc2ccccc21,86.3% (inactive)
5,O=C1Nc2cc(Cl)ccc2/C1=C/c1ccc(N2CCOCC2)s1,97% (inactive)
6,Cc1c(C2=NNC(c3ccc4c(c3)OCO4)C2)[n+]([O-])c2ccccc2[n+]1[O-] (stereo not given),92.2% (inactive)
7,O=P([O-])(O)OP(=O)([O-])O.[NH-][C@H]1CCCC[C@@H]1[NH-].[OH-].[OH-].[Pt+4],91.3% (inactive)
8,CCCC1OC(c2ccc(C(C)C)cc2)OCC1CC (stereo not given),91.7% (inactive)
9,O=Nc1c(-c2c(O)[nH]c3ccc([N+](=O)[O-])cc23)[nH]c2ccc(O)cc12,0.378% (active)
10,COc1ccc(C2CC(c3cccs3)=NN2c2ccc(S(=O)(=O)NC(=O)NCc3cccc(OC)c3)cc2)cc1 (stereo not given),75.8% (inactive)
11,O=C(O)c1cccc([N+](=O)[O-])c1/C=C/c1ccccc1,85.2% (inactive)
12,CN=S(=O)(NC(=O)c1ccc(Cl)cc1Cl)c1ccc(Br)s1 (stereo not given),94.3% (inactive)
13,CCCCn1c(=O)c(C2CNC(=O)c3ccccc3N2)cc2ccccc21 (stereo not given),102% (inactive)
14,COc1ccc(C(=O)/C=C/c2ccc(/C=C/c3cc(OC)c(OC)c(OC)c3)cc2)cc1,9.61% (active)
15,COc1cc(C(=O)N2CCN(C(=O)c3ccco3)CC2)c(N)cc1OCc1ccccc1,86.5% (inactive)
16,c1ccn2nnnc2c1,96.5% (inactive)
17,O=S=Nc1ccc([N+](=O)[O-])cc1,90.3% (inactive)
18,COc1ccc(/C=C/c2nc(N3CCOCC3)c3cc(F)c(F)cc3n2)cc1OC,16.2% (inactive)
19,O=C(Nc1cc(C(F)(F)F)cc(C(F)(F)F)c1)Nc1ccc(OCc2nnc(-c3ccc(Cl)cc3)o2)c(F)c1,0.985% (active)
20,CNC(=O)c1cc(Oc2ccc3c(c2)sc2nc(-c4ccc(Cl)cc4)cn23)ccn1,82.9% (inactive)

# Reference: PubChem BioAssay (NCI)
